Experimental data from PubChem BioAssay (NCI).
The panel holds about 83,000 compounds, 20% with a hit somewhere; the sample as a whole holds those more often.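 Method: cells in 96-well plates; compound added at one concentration; 48 h incubation; percent growth measured; values under 10 scored active.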 Values without a mark were called inactive. Activity calls are given as the source filed them.

Assays:
Assay in all cases: NCI-60 one-dose screen, 48 h (100 = growth as untreated, 0 = no growth, -100 = all killed)
Details in all cases: 10 µM unless noted
RPMI-8226 leukemia = tested on: RPMI-8226 leukemia
OVCAR-5 ovarian = tested on: OVCAR-5 ovarian
OVCAR-4 ovarian = tested on: OVCAR-4 ovarian
SK-OV-3 ovarian = tested on: SK-OV-3 ovarian
IGROV1 ovarian = tested on: IGROV1 ovarian
OVCAR-3 ovarian = tested on: OVCAR-3 ovarian
HS 578T breast = tested on: HS 578T breast
NCI/ADR-RES ovarian = tested on: NCI/ADR-RES ovarian
T-47D breast = tested on: T-47D breast
BT-549 breast = tested on: BT-549 breast
MDA-MB-435 melanoma = tested on: MDA-MB-435 melanoma
SW-620 colon = tested on: SW-620 colon
MCF7 breast = tested on: MCF7 breast
HCT-116 colon = tested on: HCT-116 colon
HCC-2998 colon = tested on: HCC-2998 colon
KM12 colon = tested on: KM12 colon
OVCAR-8 ovarian = tested on: OVCAR-8 ovarian

SMILES	growth (RPMI-8226 leukemia)	growth (OVCAR-5 ovarian) [%]	growth (OVCAR-4 ovarian) [%]	growth (SK-OV-3 ovarian)	growth (IGROV1 ovarian)	growth (OVCAR-3 ovarian)	growth (HS 578T breast)	growth (NCI/ADR-RES ovarian)	growth (T-47D breast) [%]	growth (BT-549 breast)	growth (MDA-MB-435 melanoma)	growth (SW-620 colon)	growth (MCF7 breast)	growth (HCT-116 colon)	growth (HCC-2998 colon)	growth (KM12 colon)	growth (OVCAR-8 ovarian) [%]
Cc1c(Cl)cccc1NC(=O)c1sc2nc3c(cc2c1N)CCCCC3	22.2%	58.3	59.2	47.8%	54.9%	-3.42% (active)	38%	19.7%	44	48.7%	-0.269% (active)	25.3%	20.8%	32.3%	55.7%	24.7%	–
C#CCOC(=O)[C@]1(C)CCC[C@]2(C)[C@H]3C[C@H]4C(C(C)C)=C[C@]3(CC[C@H]21)[C@@H]1C(=O)CCC(=O)[C@@H]14	67.9%	93.8	73.9	78.9%	78.3%	95%	80.8%	81.5%	66.7	91.7%	97.7%	86.9%	83.2%	77.8%	102%	87%	–
[2H]c1cc2c(c([2H])c1F)/C(=C/c1[nH]c(C)c(C(=O)NCCN(CC)CC)c1C)C(=O)N2	30.2%	28.7	40.6	14.5%	30.4%	73.3%	44.9%	65.7%	68.7	67.6%	34%	25.7%	38.5%	34.1%	69.7%	1.85% (active)	–
COc1ccc(C2N(c3cc(OC)c(OC)c(OC)c3)C(=O)C2(F)F)cc1F (centres undefined)	20.8%	78.7	58.3	75.5%	44.2%	17.6%	21.9%	32.9%	65.7	35%	12.9%	21.2%	15.1%	5.76% (active)	84.2%	22.9%	–
CC(C)(C)c1ccc2oc(=O)n(SC(Cl)(Cl)Cl)c2c1	102%	105	106	102%	111%	106%	119%	100%	93.4	98.2%	107%	76.5%	86.4%	103%	96.5%	95.2%	–
CN(CCC#N)C(=O)Nc1ccccc1	107%	111	104	100%	106%	108%	105%	102%	97.2	102%	107%	103%	100%	109%	108%	104%	–
CCCCOc1nc2ccc(C)cc2cc1/C=C/C(=O)/C=C/c1ccc2c(c1)OCO2	5.04% (active)	131	95.4	106%	90.3%	74.6%	101%	91.7%	62.7	75.9%	35.8%	99.5%	37.8%	10.5%	106%	87.3%	–
COc1ccc(-n2nc(C(=O)NCC(=O)O)nc2-c2ccccc2)cc1	112%	100	111	111%	105%	116%	115%	118%	104	94.2%	111%	112%	98.2%	101%	118%	108%	–
COc1cc(NC(=O)c2cc(O)c(C/C=C(\C)CCC=C(C)C)c(O)c2)cc2c1O[C@]1(C)CC[C@@H](O)C(C)(C)[C@H]1C2	-30% (active)	44.9	29.6	26.9%	20%	-12.1% (active)	18.4%	65%	18	0.27% (active)	10.2%	9.02% (active)	8.42% (active)	10.8%	16.4%	7.44% (active)	–
CSc1nc(-c2ccc(F)cc2)c(C#N)c(N2CCOCC2)n1	–	89.2	90.6	97.3%	92%	98.1%	91.4%	97.5%	79.7	95.3%	105%	97.5%	90.4%	96.6%	101%	101%	92.9
COc1ccc(C2C(c3ccccc3)C(=O)N2c2cc(OC)c(OC)c(OC)c2)cc1I (centres undefined)	-9.86% (active)	35.9	39.8	6.66% (active)	20.6%	12%	–	9.97% (active)	69.7	12%	2.2% (active)	23.7%	8.53% (active)	3.14% (active)	31.8%	15.3%	–
CC1CCN(CCCCCOc2ccc3oc4cc(Cl)ccc4c(=O)c3c2)CC1	50.4%	64.8	75.2	96.5%	51.8%	73.3%	84.8%	70.8%	64.6	81.8%	3.73% (active)	36.8%	45.9%	23.3%	79.3%	49.5%	–
O=[N+]([O-])c1ccc(N=Nc2c(O)c(N=Nc3cc([N+](=O)[O-])cc([N+](=O)[O-])c3O)cc(N=Nc3cc(S(=O)(=O)O)cc4cc(S(=O)(=O)O)cc(O)c34)c2O)cc1	102%	104	98.4	96.2%	108%	104%	101%	103%	109	104%	107%	108%	99.6%	80.9%	104%	103%	–
COc1ccc(Cc2nc(C#N)c(N3CCN(c4ccc(F)cc4)CC3)o2)cc1	–	86.7	79.3	89.6%	76.8%	96.9%	92.5%	95.3%	81.2	94.5%	84.6%	97.7%	79.7%	78.2%	93.8%	78.8%	103
CC(=O)ON1CCCC(P(=O)(OCOC(=O)C(C)(C)C)OCOC(=O)C(C)(C)C)C1=O (centres undefined)	-47.5% (active)	17.7	13.3	6.56% (active)	-28.4% (active)	2.58% (active)	1.28% (active)	-2.01% (active)	16.4	-1.15% (active)	27%	16.5%	-1.76% (active)	0.623% (active)	-36.8% (active)	-11.5% (active)	–
